Data taken from publication PMC12136788.
Where a chain is given by its changes, count along the chain named. Over roughly 5,800 sequences, “enrichment r” has its median near 0.54; the highest 2% begin near 16. What follows is part of a selection rich in the highest values, with near analogues and random picks from the rest.

B1: chr22:49888080:49888186:+|3pUTR|ENSG00000100426|unk|FALSE|unique (ssRNA)
RNA: GGGAGUUCUACAGUCCGACGAUCUGGCUUAUUAACAGGGAAGAAGCUUGUUAUAUUCCAGUUGUAAGAAUAGCCUUAGUGUUUAGAUUUUUUUAUGAUAGGGAAGAUGCGGCCAUCACUGGGAUAUUUUCAAAUCCCAAGGACCAACAGAGGAUUGAGCAUCA
B2: chr19:35555165:35555334:-|CDS|ENSG00000105675|control|control|control (ssRNA)
RNA: GGGAGUUCUACAGUCCGACGAUCGGCCGUCACGGGGGAUGGUGUGAAUGACUCCCCAGCUCUGAAGAAGGCAGACAUCGGAGUAGCCAUGGGCAUCGCUGGCUCAGAUGCUGCCAAAAAUGCAGCUGACAUGAUCCUGCUGGACAACAGAGGAUUGAGCAUCA
B3: chr7:39987650:39987751:+|CDS|ENSG00000065883|unk|total|mutant (ssRNA)
RNA: GGGAGUUCUACAGUCCGACGAUCUCCCGGCAUUCAAGAUCUCGCCGCAGGCACAGAUUGUCCCGAUCCAGAAGUCGUCAUUCCCGUAUUUCUCCCCGCACACUAACUCUGAAGAGCCGCCUGGCAGCUGAAUUGAACAAGAAUCAACAGAGGAUUGAGCAUCA
B4: chr7:158734047:158734148:-|3pUTR|ENSG00000117868|msi1_unk|FALSE|overlapping (ssRNA)
RNA: GGGAGUUCUACAGUCCGACGAUCCUACCCGGAACACACCCUCUCACAGACGUACCAAUGUUAUUUUUAUAAUUUCAUGGAUUUAGUUAUACAUACCUUAAUAGUUUUAUAAAAUUGUUGACAUUUCAGGCAAAUUUGGCCAAUCAACAGAGGAUUGAGCAUCA
B5: chr7:158734047:158734148:-|3pUTR|ENSG00000117868|msi1_unk|total|mutant (ssRNA)
RNA: B4 RNA with U83C, A84C, U101C, A102C
B6: chr19:9526975:9527076:-|3pUTR|ENSG00000130818|unk|total|mutant (ssRNA)
RNA: GGGAGUUCUACAGUCCGACGAUCCCUCUCAGACCUUCCAUCAUUACUAUAUUUCACUUUUAUGCCUAUAAACACACACAAAUCCGCAUAUGUAAUCUAAUACAUUGCCGCUAUUUUUCAGAAGUUAUCAGAUCAAUUAAGUAUCAACAGAGGAUUGAGCAUCA
B7: chr12:68839811:68839877:+|CDS_3pUTR|ENSG00000135679|msi1_unk|FALSE|overlapping (ssRNA)
RNA: GGGAGUUCUACAGUCCGACGAUCAUAAGCCCUGCCCAGUAUGUAGACAACCAAUUCAAAUGAUUGUGCUAACUUAUUUCCCCUAGUUGACCUGUCUAUAAGAGAAUUAUAUAUUUCUAACUAUAUAACCCUAGGAAUUUAGACCAACAGAGGAUUGAGCAUCA
B8: chr1:6224442:6224573:-|3pUTR|ENSG00000116237|msi1_unk|FALSE|overlapping (ssRNA)
RNA: GGGAGUUCUACAGUCCGACGAUCCUAUACAAUUUUAAAAAUACUUCCUCAUAGGAUGCUUUGGCCCUUCAUCUAUUUAAUCAUAGCUACAUACCUAUUUUUUAUAAGUAGCAGUACACAUUCAAAGGGGUAUUCCUAGCUCAACAACAGAGGAUUGAGCAUCA
B9: chr11:69653362:69653473:+|3pUTR|ENSG00000110092|msi1_unk|total|mutant (ssRNA)
RNA: GGGAGUUCUACAGUCCGACGAUCACUGCCAUGUACCCGUUUCCGUUUUCUCUCCGAACAUUGUAUUACAGAUGCCUUUUUUGCCGUUUUUUUUUUUUUUAUGUGAUCAAUUUUGACUUAAUGUGAUUACUGCUCUAUUCCAAACAACAGAGGAUUGAGCAUCA
B10: chr2:165880514:165880799:-|CDS|ENSG00000123607|control|control|control (ssRNA)
RNA: GGGAGUUCUACAGUCCGACGAUCGAUGGCAUGGAAAUAUAGCAAUCGGACAAAUCCGGCAGUAGGUGAGUUUGGCAAUCACCUAGAUUUUUCACAGAAAAAUUAUGUUGUAUUUAUUAAUUUUCAUUUAAAUGCAUUUGAUUUCAACAGAGGAUUGAGCAUCA
B11: chrX:129805617:129805718:-|3pUTR|ENSG00000188706|msi1|FALSE|unique (ssRNA)
RNA: GGGAGUUCUACAGUCCGACGAUCUCUUUUCCCAUUAGAUAUAUGUAAGUAGUUGUAGUAGAGAUAAUAAUUGACAUUUCUCGUAGACUACCCAGAAACUUUUUUAAUACCUGUGCCAUUCUCAAUAAGAAUUUAUGAGAUGCCCAACAGAGGAUUGAGCAUCA
B12: chr21:25881503:25881610:-|3pUTR|ENSG00000142192|msi1_unk|FALSE|overlapping (ssRNA)
RNA: GGGAGUUCUACAGUCCGACGAUCACAAACCCGUUUUAUGAUUUACUCAUUAUCGCCUUUUGACAGCUGUGCUGUAACACAAGUAGAUGCCUGAACUUGAAUUAAUCCACACAUCAGUAAUGUAUUCUAUCUCUCUUUACAUUUCAACAGAGGAUUGAGCAUCA
B13: chr11:69653362:69653473:+|3pUTR|ENSG00000110092|msi1_unk|FALSE|overlapping (ssRNA)
RNA: B9 RNA with C36U, C37A, C42U, C43A, C53U, C54A, C83U, C84A
B14: chrX:129805617:129805718:-|3pUTR|ENSG00000188706|msi1|total|mutant (ssRNA)
RNA: B11 RNA with U35C, A36C, U49C, A50C, U55C, A56C, U58C, A59C, U83C, A84C
B15: chr1:6224442:6224573:-|3pUTR|ENSG00000116237|msi1_unk|total|mutant (ssRNA)
RNA: B8 RNA with U51C, A52C, U83C, A84C, U108C, A109C, U136C, A137C
B16: chr2:205797254:205797461:+|3pUTR|ENSG00000118257|msi1|total|mutant (ssRNA)
RNA: GGGAGUUCUACAGUCCGACGAUCUCACCCUCCCAUGAUGCGCAGUGUUCAGAAAGCUGGUAAGUCCCCGGGAUUUCCAGAAGCCGCCUGCAGAAGAAGGUAAGUUUGAAAGCCACUCCAGGGGUCCUGAUGCUGUCAUGCUCACAACAGAGGAUUGAGCAUCA
B17: chr1:233671823:233671924:+|3pUTR|ENSG00000135750|msi1|total|mutant (ssRNA)
RNA: GGGAGUUCUACAGUCCGACGAUCUGCUGCUGUGGUCCGAAGCAGAUUUUAUACUUUUAACUGGAAACUUUGGGGUUUGCAUUCCGAUCAUUCCGCUGAUGGCUAAACCGCAAAAUUUAUAUUCCGAAGCAAAAAAAAAAAGCACAACAGAGGAUUGAGCAUCA
B18: chr3:133826890:133826991:-|3pUTR|ENSG00000154917|unk|total|mutant (ssRNA)
RNA: GGGAGUUCUACAGUCCGACGAUCUUUGAACGUGUUUCAGAUGUCAUGUGUUCCGUUUUUAUAUGUGUGUACAUAAUUAUAUACCGAGACCGACUUGUGUAUACACCUUCCACAAACACAUCCUCACGGAGAUACAUGUGCUCACAACAGAGGAUUGAGCAUCA
B19: chr4:140153917:140154018:-|5pUTR|ENSG00000196782|msi1|FALSE|bound_elsewhere (ssRNA)
RNA: GGGAGUUCUACAGUCCGACGAUCUUUGCAGUCGCCUCGGACUGUCCAUGUGUUUACUUCCCCCAGCCCGAGGAUUCGAUAUCUAGGUUCCUGUGAAAUGCAACUGAGCAGCCAAAGUACUUUGAGAACACGGGGCGGCAUAAACAACAGAGGAUUGAGCAUCA
B20: ENSG00000070961:be:win_2801|CDS|ENSG00000070961|bound_else_gene|NA|bound_elsewhere_windowed (ssRNA)
RNA: GGGAGUUCUACAGUCCGACGAUCGUCAUGCAUUCUAUCAACUUGUAGUAGUCUUUACACUCUUAUUUGCUGGAGAAAAGUUUUUUGACAUUGAUAGUGGAAGAAAUGCUCCUUUGCAUGCUCCUCCUUCAGAACAUUAUACUACAACAGAGGAUUGAGCAUCA
B21: chr10:122937732:122937852:-|CDS|ENSG00000119965|unk|total|mutant (ssRNA)
RNA: GGGAGUUCUACAGUCCGACGAUCGUAAGUGACAACUCAAAUAUACCCAACUCCGAGUUGCUGCCUUUUCUCCAGAAUUUAUGCCGUCAAGUUAAUCAUCUCCAUGUGGGAAAUAAGACCGAGUGUCAGGAAAACAUCACCAAGCAACAGAGGAUUGAGCAUCA
B22: chr4:168927217:168927233:+|3pUTR|ENSG00000129116|msi1_unk|FALSE|overlapping (ssRNA)
RNA: GGGAGUUCUACAGUCCGACGAUCAACCACCCAAAUGACCAAGGCAUAUAUAGUAUUUGGAGGAAUCAGGGGUUUGGAAGGAGUAGGGAGGAGAAUGAAGGAAAAUGCAACCAGCAUGAUUAUAGUGUGUUCAUUUAGAUAAAACAACAGAGGAUUGAGCAUCA

molecular target: MSI1 full-length (mouse, UniProt Q61474 1-362); assay: nsRBNS (natural sequence RNA bind-n-seq); RBNS binding buffer (assumed for nsRBNS): 25 mM Tris pH 7.5, 150 mM KCl, 3 mM MgCl2, 0.01% Triton X-100, 500 ug/ml BSA, 20 U/ml SUPERase-In, 4 C; UNK is unkempt and MSI1 is Musashi-1; names of the RNAs are library labels; protein concentration not given here; high values mean tight binding
Sequence (Q61474 whole entry): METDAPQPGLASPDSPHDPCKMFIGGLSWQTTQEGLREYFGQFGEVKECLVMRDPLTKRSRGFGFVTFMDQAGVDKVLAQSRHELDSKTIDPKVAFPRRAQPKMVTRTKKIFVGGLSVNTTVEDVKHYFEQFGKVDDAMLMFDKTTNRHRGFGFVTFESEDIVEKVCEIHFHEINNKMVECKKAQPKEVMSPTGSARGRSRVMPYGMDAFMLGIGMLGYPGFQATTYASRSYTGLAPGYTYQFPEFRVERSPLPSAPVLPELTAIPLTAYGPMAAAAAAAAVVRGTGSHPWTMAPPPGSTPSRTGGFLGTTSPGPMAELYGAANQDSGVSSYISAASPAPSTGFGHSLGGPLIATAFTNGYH

Binder | binding signal
B1 | 11.3 enrichment R
B2 | 0.465 enrichment R
B3 | 0.458 enrichment R
B4 | 20.8 enrichment R
B5 | 0.582 enrichment R
B6 | 9.57 enrichment R
B7 | 3.21 enrichment R
B8 | 7.66 enrichment R
B9 | 1.65 enrichment R
B10 | 0.379 enrichment R
B11 | 71.9 enrichment R
B12 | 0.949 enrichment R
B13 | 32.9 enrichment R
B14 | 0.608 enrichment R
B15 | 18.3 enrichment R
B16 | 0.483 enrichment R
B17 | 0.297 enrichment R
B18 | 0.348 enrichment R
B19 | 0.362 enrichment R
B20 | 0.822 enrichment R
B21 | 0.448 enrichment R
B22 | 4.58 enrichment R
